From PMC11006913
Changes are numbered by the printed parent chain.

Experiments:
Assay in all cases: PBM; 200 nM protein, PBS
Conditions in all cases: dsDNA, one strand shown
HOXB4 [1] = target: HOXB4 (Homo sapiens, UniProt P17483 148-234)
VENTX [2] = target: T1, VENTX (Homo sapiens, UniProt O95231 78-163, R121Q)
T1 sequence: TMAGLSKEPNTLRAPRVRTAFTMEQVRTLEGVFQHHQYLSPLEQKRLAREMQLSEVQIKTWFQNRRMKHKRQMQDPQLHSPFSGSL

HOXB9 [3] = target: HOXB9 (Homo sapiens, UniProt P17482 171-250, T197M)
HOXA4 [4] = target: HOXA4 (Homo sapiens, UniProt Q00056 201-287, W262R)
HOXA7 [5] = target: HOXA7 (Homo sapiens, UniProt P31268 116-202)
HOXB6 [6] = target: HOXB6 (Homo sapiens, UniProt P17509 132-218, K202E)
HOXA4 [7] = target: HOXA4 (Homo sapiens, UniProt Q00056 201-287, R217L)
HOXB4 [8] = target: HOXB4 (Homo sapiens, UniProt P17483 148-234, V174I)
HOXA4 [9] = target: HOXA4 (Homo sapiens, UniProt Q00056 201-287)
VAX1 [10] = target: VAX1 (Homo sapiens, UniProt Q5SQQ9 86-172)
HOXB9 [11] = target: HOXB9 (Homo sapiens, UniProt P17482 171-250, R186Q)
VAX1 [12] = target: VAX1 (Homo sapiens, UniProt Q5SQQ9 86-172, T142I)
HOXA7 [13] = target: HOXA7 (Homo sapiens, UniProt P31268 116-202, W177C)
HOXA4 [14] = target: HOXA4 (Homo sapiens, UniProt Q00056 201-287, W262F)
VAX1 [15] = target: VAX1 (Homo sapiens, UniProt Q5SQQ9 86-172, K157R)
HOXB6 [16] = target: HOXB6 (Homo sapiens, UniProt P17509 132-218)
PRRX1 [17] = target: PRRX1 (Homo sapiens, UniProt P54821 80-166, F113S)
VENTX [18] = target: T2, VENTX (Homo sapiens, UniProt O95231 78-163, Y115F)
T2 sequence: T1 sequence with Y38F, Q44R

HOXA2 [19] = target: HOXA2 (Homo sapiens, UniProt O43364 129-215, R185T)
HOXA2 [20] = target: HOXA2 (Homo sapiens, UniProt O43364 129-215, R185K)
HOXA2 [21] = target: HOXA2 (Homo sapiens, UniProt O43364 129-215, Y150S)
PRRX1 [22] = target: PRRX1 (Homo sapiens, UniProt P54821 80-166)
HOXA2 [23] = target: HOXA2 (Homo sapiens, UniProt O43364 129-215)
VENTX [24] = target: T3, VENTX (Homo sapiens, UniProt O95231 78-163)
T3 sequence: T1 sequence with Q44R

PAX4 = target: T4, PAX4 (Homo sapiens, UniProt O43316 9-242, F177Y)
T4 sequence: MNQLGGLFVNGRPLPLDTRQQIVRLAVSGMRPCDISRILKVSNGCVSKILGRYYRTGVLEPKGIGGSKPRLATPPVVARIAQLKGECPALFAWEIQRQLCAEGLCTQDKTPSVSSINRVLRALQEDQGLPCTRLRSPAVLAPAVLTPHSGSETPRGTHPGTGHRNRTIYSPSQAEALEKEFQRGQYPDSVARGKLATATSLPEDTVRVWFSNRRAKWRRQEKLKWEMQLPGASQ

HOXC10 [25] = target: HOXC10 (Homo sapiens, UniProt Q9NYD6 254-340)
HOXB9 [26] = target: HOXB9 (Homo sapiens, UniProt P17482 171-250)
HOXC10 [27] = target: HOXC10 (Homo sapiens, UniProt Q9NYD6 254-340, K271E)
HOXC10 (Homo sapiens, UniProt Q9NYD6 254-340, K271E), sequence (Q9NYD6 254-340 K271E): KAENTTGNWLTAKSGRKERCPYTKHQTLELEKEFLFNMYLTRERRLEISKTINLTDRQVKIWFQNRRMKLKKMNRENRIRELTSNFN

HOXA4 (Homo sapiens, UniProt Q00056 201-287, R217L), sequence (Q00056 201-287 R217L): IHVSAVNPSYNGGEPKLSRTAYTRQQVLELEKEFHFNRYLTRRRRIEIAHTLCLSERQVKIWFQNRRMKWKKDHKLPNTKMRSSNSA
HOXA4 (Homo sapiens, UniProt Q00056 201-287, W262R), sequence (Q00056 201-287 W262R): as the sequence (Q00056 201-287 R217L) above, with L17R, W62R counted along it
HOXA4 (Homo sapiens, UniProt Q00056 201-287, W262F), sequence (Q00056 201-287 W262F): as the sequence (Q00056 201-287 R217L) above, with L17R, W62F counted along it
HOXB4 (Homo sapiens, UniProt P17483 148-234, V174I), sequence (P17483 148-234 V174I): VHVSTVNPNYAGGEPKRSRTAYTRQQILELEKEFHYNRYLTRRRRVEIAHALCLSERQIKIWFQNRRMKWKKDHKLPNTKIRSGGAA
HOXB6 (Homo sapiens, UniProt P17509 132-218, K202E), sequence (P17509 132-218 K202E): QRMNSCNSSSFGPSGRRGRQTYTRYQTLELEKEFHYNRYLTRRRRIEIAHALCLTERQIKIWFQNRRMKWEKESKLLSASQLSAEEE
HOXB4 (Homo sapiens, UniProt P17483 148-234), sequence (P17483 148-234): as the sequence (P17483 148-234 V174I) above, with I27V counted along it
VAX1 (Homo sapiens, UniProt Q5SQQ9 86-172, K157R), sequence (Q5SQQ9 86-172 K157R): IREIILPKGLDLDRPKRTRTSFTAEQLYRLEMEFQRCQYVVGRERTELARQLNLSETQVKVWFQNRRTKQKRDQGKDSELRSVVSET
VAX1 (Homo sapiens, UniProt Q5SQQ9 86-172), sequence (Q5SQQ9 86-172): as the sequence (Q5SQQ9 86-172 K157R) above, with R72K counted along it
HOXA2 (Homo sapiens, UniProt O43364 129-215, R185T), sequence (O43364 129-215 R185T): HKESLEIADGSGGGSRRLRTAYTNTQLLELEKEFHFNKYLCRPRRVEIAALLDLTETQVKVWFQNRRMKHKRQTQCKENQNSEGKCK
VAX1 (Homo sapiens, UniProt Q5SQQ9 86-172, T142I), sequence (Q5SQQ9 86-172 T142I): as the sequence (Q5SQQ9 86-172 K157R) above, with T57I, R72K counted along it
HOXA2 (Homo sapiens, UniProt O43364 129-215, R185K), sequence (O43364 129-215 R185K): as the sequence (O43364 129-215 R185T) above, with T57K counted along it
HOXA4 (Homo sapiens, UniProt Q00056 201-287), sequence (Q00056 201-287): as the sequence (Q00056 201-287 R217L) above, with L17R counted along it
HOXB6 (Homo sapiens, UniProt P17509 132-218), sequence (P17509 132-218): as the sequence (P17509 132-218 K202E) above, with E71K counted along it
HOXA2 (Homo sapiens, UniProt O43364 129-215, Y150S), sequence (O43364 129-215 Y150S): as the sequence (O43364 129-215 R185T) above, with Y22S, T57R counted along it
HOXA7 (Homo sapiens, UniProt P31268 116-202, W177C), sequence (P31268 116-202 W177C): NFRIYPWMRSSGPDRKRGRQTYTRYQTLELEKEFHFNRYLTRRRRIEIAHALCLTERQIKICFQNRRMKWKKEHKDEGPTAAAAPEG
HOXA7 (Homo sapiens, UniProt P31268 116-202), sequence (P31268 116-202): as the sequence (P31268 116-202 W177C) above, with C62W counted along it
HOXB9 (Homo sapiens, UniProt P17482 171-250, R186Q), sequence (P17482 171-250 R186Q): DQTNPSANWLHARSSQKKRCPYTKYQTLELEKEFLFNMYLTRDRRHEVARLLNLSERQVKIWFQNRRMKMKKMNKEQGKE
HOXB9 (Homo sapiens, UniProt P17482 171-250, T197M), sequence (P17482 171-250 T197M): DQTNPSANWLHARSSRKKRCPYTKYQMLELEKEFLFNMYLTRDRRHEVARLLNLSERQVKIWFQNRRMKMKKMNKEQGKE
HOXA2 (Homo sapiens, UniProt O43364 129-215), sequence (O43364 129-215): as the sequence (O43364 129-215 R185T) above, with T57R counted along it
PRRX1 (Homo sapiens, UniProt P54821 80-166, F113S), sequence (P54821 80-166 F113S): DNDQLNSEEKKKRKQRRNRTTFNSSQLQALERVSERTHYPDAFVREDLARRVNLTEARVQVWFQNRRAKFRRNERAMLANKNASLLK
HOXB9 (Homo sapiens, UniProt P17482 171-250), sequence (P17482 171-250): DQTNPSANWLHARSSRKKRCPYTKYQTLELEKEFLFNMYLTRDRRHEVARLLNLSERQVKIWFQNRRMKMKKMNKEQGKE
HOXC10 (Homo sapiens, UniProt Q9NYD6 254-340), sequence (Q9NYD6 254-340): as the sequence (Q9NYD6 254-340 K271E) above, with E18K counted along it
PRRX1 (Homo sapiens, UniProt P54821 80-166), sequence (P54821 80-166): as the sequence (P54821 80-166 F113S) above, with S34F counted along it

TCCATTAA
binding signal (HOXB4 [1]): 13 upbm affinity estimate (log intensity, higher = more binding, comparable within an allelic series)
binding signal (VENTX [2]): 11.7 upbm affinity estimate (log intensity, higher = more binding, comparable within an allelic series)
binding signal (HOXB9 [3]): 9.97 upbm affinity estimate (log intensity, higher = more binding, comparable within an allelic series)
binding signal (HOXA4 [4]): 10.5 upbm affinity estimate (log intensity, higher = more binding, comparable within an allelic series)
binding signal (HOXA7 [5]): 11.2 upbm affinity estimate (log intensity, higher = more binding, comparable within an allelic series)
binding signal (HOXB6 [6]): 9.96 upbm affinity estimate (log intensity, higher = more binding, comparable within an allelic series)
binding signal (HOXA4 [7]): 11.9 upbm affinity estimate (log intensity, higher = more binding, comparable within an allelic series)
binding signal (HOXB4 [8]): 13.6 upbm affinity estimate (log intensity, higher = more binding, comparable within an allelic series)
binding signal (HOXA4 [9]): 13.7 upbm affinity estimate (log intensity, higher = more binding, comparable within an allelic series)
binding signal (VAX1 [10]): 12.8 upbm affinity estimate (log intensity, higher = more binding, comparable within an allelic series)
binding signal (HOXB9 [11]): 11.5 upbm affinity estimate (log intensity, higher = more binding, comparable within an allelic series)
binding signal (VAX1 [12]): 12.2 upbm affinity estimate (log intensity, higher = more binding, comparable within an allelic series)
binding signal (HOXA7 [13]): 8.72 upbm affinity estimate (log intensity, higher = more binding, comparable within an allelic series)
binding signal (HOXA4 [14]): 11.4 upbm affinity estimate (log intensity, higher = more binding, comparable within an allelic series)
binding signal (VAX1 [15]): 12.2 upbm affinity estimate (log intensity, higher = more binding, comparable within an allelic series)
binding signal (HOXB6 [16]): 11.7 upbm affinity estimate (log intensity, higher = more binding, comparable within an allelic series)

AGTCATTA
binding signal (HOXB4 [1]): 13.1 upbm affinity estimate (log intensity, higher = more binding, comparable within an allelic series)
binding signal (VENTX [2]): 11.7 upbm affinity estimate (log intensity, higher = more binding, comparable within an allelic series)
binding signal (HOXA4 [4]): 10.6 upbm affinity estimate (log intensity, higher = more binding, comparable within an allelic series)
binding signal (HOXA7 [5]): 11.5 upbm affinity estimate (log intensity, higher = more binding, comparable within an allelic series)
binding signal (PRRX1 [17]): 10.4 upbm affinity estimate (log intensity, higher = more binding, comparable within an allelic series)
binding signal (VENTX [18]): 11.7 upbm affinity estimate (log intensity, higher = more binding, comparable within an allelic series)
binding signal (HOXB6 [6]): 9.89 upbm affinity estimate (log intensity, higher = more binding, comparable within an allelic series)
binding signal (HOXA2 [19]): 12.9 upbm affinity estimate (log intensity, higher = more binding, comparable within an allelic series)
binding signal (HOXA4 [7]): 12.5 upbm affinity estimate (log intensity, higher = more binding, comparable within an allelic series)
binding signal (HOXB4 [8]): 13.7 upbm affinity estimate (log intensity, higher = more binding, comparable within an allelic series)
binding signal (HOXA2 [20]): 13.5 upbm affinity estimate (log intensity, higher = more binding, comparable within an allelic series)
binding signal (HOXA4 [9]): 13.9 upbm affinity estimate (log intensity, higher = more binding, comparable within an allelic series)
binding signal (VAX1 [10]): 13.1 upbm affinity estimate (log intensity, higher = more binding, comparable within an allelic series)
binding signal (VAX1 [12]): 13 upbm affinity estimate (log intensity, higher = more binding, comparable within an allelic series)
binding signal (HOXA2 [21]): 10.9 upbm affinity estimate (log intensity, higher = more binding, comparable within an allelic series)
binding signal (HOXA7 [13]): 8.85 upbm affinity estimate (log intensity, higher = more binding, comparable within an allelic series)
binding signal (HOXA4 [14]): 12 upbm affinity estimate (log intensity, higher = more binding, comparable within an allelic series)
binding signal (PRRX1 [22]): 12.7 upbm affinity estimate (log intensity, higher = more binding, comparable within an allelic series)
binding signal (HOXA2 [23]): 12.7 upbm affinity estimate (log intensity, higher = more binding, comparable within an allelic series)
binding signal (VAX1 [15]): 12.9 upbm affinity estimate (log intensity, higher = more binding, comparable within an allelic series)
binding signal (HOXB6 [16]): 11.7 upbm affinity estimate (log intensity, higher = more binding, comparable within an allelic series)

ATCGATTA
binding signal (HOXB4 [1]): 13.1 upbm affinity estimate (log intensity, higher = more binding, comparable within an allelic series)
binding signal (VENTX [2]): 11.7 upbm affinity estimate (log intensity, higher = more binding, comparable within an allelic series)
binding signal (VENTX [24]): 12.6 upbm affinity estimate (log intensity, higher = more binding, comparable within an allelic series)
binding signal (VENTX [18]): 11.3 upbm affinity estimate (log intensity, higher = more binding, comparable within an allelic series)
binding signal (HOXA2 [19]): 12.6 upbm affinity estimate (log intensity, higher = more binding, comparable within an allelic series)
binding signal (HOXA4 [7]): 12 upbm affinity estimate (log intensity, higher = more binding, comparable within an allelic series)
binding signal (HOXB4 [8]): 13.8 upbm affinity estimate (log intensity, higher = more binding, comparable within an allelic series)
binding signal (HOXA2 [20]): 13.1 upbm affinity estimate (log intensity, higher = more binding, comparable within an allelic series)
binding signal (PAX4): 11 upbm affinity estimate (log intensity, higher = more binding, comparable within an allelic series)
binding signal (HOXA4 [14]): 11 upbm affinity estimate (log intensity, higher = more binding, comparable within an allelic series)

CGTGCCTC
binding signal (HOXB4 [1]): 7.37 upbm affinity estimate (log intensity, higher = more binding, comparable within an allelic series)
binding signal (HOXB9 [3]): 8.3 upbm affinity estimate (log intensity, higher = more binding, comparable within an allelic series)
binding signal (HOXC10 [25]): 10 upbm affinity estimate (log intensity, higher = more binding, comparable within an allelic series)
binding signal (HOXB6 [6]): 8.93 upbm affinity estimate (log intensity, higher = more binding, comparable within an allelic series)
binding signal (HOXB9 [26]): 8.2 upbm affinity estimate (log intensity, higher = more binding, comparable within an allelic series)
binding signal (HOXB4 [8]): 7.39 upbm affinity estimate (log intensity, higher = more binding, comparable within an allelic series)
binding signal (HOXC10 [27]): 9.99 upbm affinity estimate (log intensity, higher = more binding, comparable within an allelic series)
binding signal (HOXB9 [11]): 8.24 upbm affinity estimate (log intensity, higher = more binding, comparable within an allelic series)
binding signal (HOXB6 [16]): 8.84 upbm affinity estimate (log intensity, higher = more binding, comparable within an allelic series)

GCTAATGA
binding signal (HOXB4 [1]): 13.3 upbm affinity estimate (log intensity, higher = more binding, comparable within an allelic series)
binding signal (VENTX [2]): 11.9 upbm affinity estimate (log intensity, higher = more binding, comparable within an allelic series)
binding signal (HOXA4 [4]): 10.5 upbm affinity estimate (log intensity, higher = more binding, comparable within an allelic series)
binding signal (VENTX [24]): 12.5 upbm affinity estimate (log intensity, higher = more binding, comparable within an allelic series)
binding signal (VENTX [18]): 11.9 upbm affinity estimate (log intensity, higher = more binding, comparable within an allelic series)
binding signal (HOXA2 [19]): 13.1 upbm affinity estimate (log intensity, higher = more binding, comparable within an allelic series)
binding signal (HOXA4 [7]): 12.1 upbm affinity estimate (log intensity, higher = more binding, comparable within an allelic series)
binding signal (HOXB4 [8]): 14 upbm affinity estimate (log intensity, higher = more binding, comparable within an allelic series)
binding signal (HOXA2 [20]): 13.6 upbm affinity estimate (log intensity, higher = more binding, comparable within an allelic series)
binding signal (HOXA4 [9]): 13.9 upbm affinity estimate (log intensity, higher = more binding, comparable within an allelic series)
binding signal (VAX1 [10]): 13.5 upbm affinity estimate (log intensity, higher = more binding, comparable within an allelic series)
binding signal (VAX1 [12]): 13.3 upbm affinity estimate (log intensity, higher = more binding, comparable within an allelic series)
binding signal (HOXA2 [21]): 10.8 upbm affinity estimate (log intensity, higher = more binding, comparable within an allelic series)
binding signal (HOXA4 [14]): 11.9 upbm affinity estimate (log intensity, higher = more binding, comparable within an allelic series)
binding signal (HOXA2 [23]): 12.8 upbm affinity estimate (log intensity, higher = more binding, comparable within an allelic series)
binding signal (VAX1 [15]): 13.4 upbm affinity estimate (log intensity, higher = more binding, comparable within an allelic series)
